This is a sample that favours compounds with a hit; in the whole collection about 2.5% have one here.
p53ts 39C tox = kills p53ts cells at the nonpermissive temperature; Potency, µM (highest dose often 46.1 µM), for the others: top-dose activity change, negative = cell killing, usual class: cytotoxic; hit rate 1.5% among 130,000; H1299-p53A138V viability at 39C, ATP luminescence, 24 h; note: % is set by controls: 0 for no effect and ±100 for the full control effect; nearly all actives have a fitted effect of over 55% in size
Caspase-1 inhib = blocks human caspase-1 allosterically or competitively | Caspase-1 enzyme, Ac-WEHD-AFC fluorogenic rate | Potency, µM (highest dose often 57.5 µM), inactives show top-dose activity change, negative = inhibition, hits mostly inhibitors | hit rate 0.03% among 75,000;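 note: plate controls were vehicle for no effect and no substrate for full effect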
Casp7 inh = allosteric or competitive inhibitors of human caspase-7. recombinant caspase-7, Ac-DEVD-AFC fluorescence rate. P55210. hit rate 0.02% among 75,000. Potency, µM (doses to about 57.5 µM), for inactives: at the highest dose activity change, negative = inhibition, usual class: inhibitors; active = well fitted inhibition curve with a large enough effect in the main read-out, with a control signal flat, not every such curve was filed as active; inconclusive = small, poorly fitted or top-dose-only effect, or a change in a side signal; note: % of control where 0% means no effect
IkB signaling = suppresses IkB signaling in ABC-DLBCL reporter cells; AID 445; Potency, µM (titrated, usually from 57.1 µM), inactives show at the highest dose IkBa stabilization activation; ABC-DLBCL IkBa-CBG/CBR dual luciferase ratio, 4 h; response scale: scaled: untreated 0%, proteasome inhibitor 100%; hit rate 0.04% among 110,000; active = well fitted curve in the direction sought with a large enough effect in the signal ratio, not every such curve was filed as active; inconclusive = small, poorly fitted or top-dose-only effect, or a change in a side signal; the % refers to the signal ratio;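 note: the direction sought is a rising ratio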
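Curves were fitted separately to fusion (green), unfused (red) and ratio luminescence, then classed by r2, magnitude and activity. Cells: OCI-Ly3, 4 h compound plus doxycycline at 37C; 10 uM MG-132 defined full response.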
p53ts 32C tox = cytotoxicity in p53ts cells at permissive temperature; H1299-p53A138V at 32C, ATP luminescence viability, 24 h; Potency, µM (doses to about 46.1 µM), without a hit: top-dose activity change, negative = cytotoxicity, usual class: cytotoxic; hit rate 0.93% among 130,000; AID 924;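 note: 0% = DMSO and -100% = full killing by reference compound; nearly all actives have a fitted effect of over 55% in size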
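Viability by ATPlite luminescence after 24 h compound treatment (up to 46 uM) at the permissive 32C. Cells are H1299 carrying p53 A138V. Scale runs from DMSO basal to 100 uM tamoxifen as full kill; AC50 from Hill fits.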
FLuc inh = blocks Photinus pyralis firefly luciferase activity. P08659. purified firefly luciferase, luminescence, 8 min. Potency, µM (doses to about 57.1 µM), for the others: at the top dose activity change, negative = inhibition, most hits filed as inhibitors. hit rate 2.2% among 72,000; note: % is set by controls: 0 for no effect and ±100 for the full control effect; nearly all actives have a fitted effect of over 40% in size
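Inhibition of light generation by firefly luciferase from ATP and luciferin was profiled with concentration-response curves per sample, ATP held at 10 uM within the enzyme's linear range. Plates were read by luminescence after an 8-minute ambient incubation.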
* = called active by the depositor; i = inactive; ? = inconclusive; / = not tested or not shown; ! = not confirmed by another sample; [ ] = remark or other dose. Unless noted, calls come from the whole dose curve; as a rule, active = well fitted curve in the direction sought with a large enough effect; inconclusive = small, poorly fitted or top-dose-only effect, or another doubt; inactive = no such curve, though single readings can be large; an effect the other way counts as inactive or inconclusive. Potency is the fitted concentration of half-maximal effect.

SMILES	p53ts 39C tox	Caspase-1 inhib	Casp7 inh	IkB signaling	p53ts 32C tox	FLuc inh
CCN(CCNC(=O)C1CCN(Cc2nc(-c3ccc(Cl)cc3)oc2C)CC1)c1ccccc1	?	-2%	-1%	?	25µM*	-1%
CCc1ccc(-n2c(=O)c3c(C)c(C(=O)N(C)C)sc3n(CC(=O)Nc3cc(Cl)ccc3C)c2=O)cc1	23%	/	/	9%	4%	/
Cn1cc(-c2nc3ccccc3[nH]2)c2ccccc21	-25%	-3%	1%	?	-23%	13µM*
COc1ccc2oc(C(=O)C3CC3)c(N)c2c1	-17%	-1%	-3%	-2%	-19%	25µM*
O=C(/C=C/c1ccccc1)c1cccs1	-81%	4%	0%	/	32µM*	/
Cc1ccccc1-c1ncnn1-c1sc2c(c1C#N)CCCCC2	13µM*	/	/	?	?	/
CNC(=O)c1cc2c(cn1)[nH]c1ccccc12	?	-3%	-1%	1%	?	25µM*!
O=C(Nc1ccc(Br)cc1)c1ccc(F)c(S(=O)(=O)NC2CCCCCC2)c1	13µM*	/	/	?	?	/
O=C(Nc1cccc(-c2nc3ncccc3o2)c1)c1cc2ccccc2o1	-29%	2%	2%	?	?	16µM*
Clc1ccc(Oc2nc(Oc3ccc(Cl)cc3)nc(N3CCOCC3)n2)cc1	-21%	-1%	-1%	0%	12%	1%
COc1ccc2oc(=O)c(-c3nc4ccccc4o3)cc2c1	-11%	/	/	/	-27%	/
CCOC(=O)c1cc(-c2ccc(C)cc2)n(CCC(=O)Nc2ccc(OC)c(OC)c2)c1C	-5%	/	/	?	23%	/
Cc1ccc(-c2nc3ncccc3o2)cc1NC(=O)c1cc2ccccc2o1	-1%	-2%	2%	0%	-2%	-1%
Cc1ccc(Cl)cc1N1CCN(CCCNC(=O)c2ccc3nc(N4CCCCC4)sc3c2)CC1	-4%	/	/	?	-2%	/
O=C(Nc1cc2ccc(O)cc2oc1=O)c1ccccc1	7.9µM*	/	/	i	?	/
Cc1nn(Cc2ccc(Cl)cc2Cl)c(C)c1NC(=O)CCl	5.6µM*	/	/	/	18µM*	/
COc1cccc(NC(=O)CSc2nnc(-c3cc(C)n(-c4ccccc4)c3C)o2)c1	20µM*	-3%	-4%	?	-23%	-22%
Cc1occc1C(=O)Nc1ccccc1NC(=O)c1ccoc1C	8%	0%	-6%	3%	10%	1%
Cc1ccc(NC(=O)Nc2ccc3nc(N4CCN(C)CC4)cc(C)c3c2)cc1C	13µM*	/	/	?	?	/
COc1cccc(N2C(=O)c3ccncc3C2=O)c1	-4%	-1%	2%	-1%	-1%	1%
CCc1ccc(NC(=O)C2CCN(c3nn4cc(-c5ccc(OC)cc5)nc4s3)CC2)cc1	/	/	/	/	-4%	/
Cc1cccc2cccnc12	0%	-2%	-2%	-1%	-15%[1.84 µM]	/
Cc1ccc(C)c(CN2C(=O)CSc3ccc(C(=O)NCc4ccccc4)cc32)c1	14%	/	/	0%	9%	/
CN(C)c1cccc(C(=O)Nc2cccc(F)c2)c1	-13%	-1%	0%	?	?	16µM*
Nc1nnc(C(=O)c2ccccc2N)s1	?	1%	2%	4%	16µM*	-22%
SMILES	p53ts 39C tox	Caspase-1 inhib	Casp7 inh	IkB signaling	p53ts 32C tox	FLuc inh
CC(=O)Nc1ccccc1/C=C/c1ccc2c(C)cc(C)c(O)c2n1	11%	/	/	/	/	/
CCOc1ccc(S(=O)(=O)Nc2cccc(-c3ccc(N4CCC(C)CC4)nn3)c2)cc1	10µM*	/	/	2%	10µM*	/
COc1ccc(Cn2c(-c3ccc(OC)cc3)nc3ccccc32)cc1	1%	/	/	/	7%	/
Cc1ccc(Nc2nc3nonc3[nH]c2=O)cc1C	10µM*	-1%	2%	?	13µM*	?
COc1ccc(-c2cc(C(=O)Nc3ccccc3SC)no2)cc1OC	-1%	-15%	-16%	12%	-8%	0%
COc1ccc(-c2cc(C(F)(F)F)nc(N3CCCCCC3)n2)cc1	0%	-1%	1%	0%	-13%	3%
Cc1cc(N2CCCCC2)n2ncc(-c3ccc(Cl)cc3)c2n1	-3%	-4%	-2%	?	-4%	13µM*
Cc1nn(-c2nc3ccccc3s2)c(C)c1Oc1ccccc1O	?	-3%	-1%	?	13µM*	?
CNc1oc(Cc2cccc3ccccc23)nc1C#N	6%	-1%	-4%	-2%	-1%	2%
CCCNc1ncnc2c1cnn2-c1ccc(OC)cc1	/	/	/	/	/	7.9µM*
COc1ccc(NC(=O)CN(c2ccc(C)cc2)S(=O)(=O)c2cccs2)cc1OC	7%	/	/	-2%	3%	/
CC(C)c1ccc(NC(=O)c2ccc3c(c2)CCCN3S(C)(=O)=O)cc1	-28%	/	/	1%	13µM*	/
Cc1ccc(OCC(=O)Nc2cccc3ccc(C)nc23)c(C)c1	18%	/	/	0%	-3%	/
O=C1c2ccccc2-c2cc([N+](=O)[O-])c([N+](=O)[O-])cc21	36%[9.22 µM]	1%[11.5 µM]	2%[11.5 µM]	4µM*	-21%[9.22 µM]	-4%[11.4 µM]
C#C[C@@]1(OC(C)=O)CC[C@@H]2[C@@H]3CCC4=C[C@@H](OC(C)=O)CC[C@H]4[C@H]3CC[C@]21C	5%[20.6 µM]	-2%[25.7 µM]	0%[25.7 µM]	6%[25.6 µM]	5%[20.6 µM]	2%[25.5 µM]
CCOC(=O)N1CCN(C(=O)Nc2ccc(Cl)cc2)CC1	-7%	0%	1%	-2%	-3%	-2%
CC(=O)N(Cc1ccccc1)c1ccc(C(=O)O)cc1	/	/	/	/	/	2%[25.5 µM]
Oc1ccc(Nc2nc(-c3ccc(Cl)cc3)nc3ccccc23)cc1	16µM*	/	/	?	?	/
CCCCN(C)S(=O)(=O)c1ccc(C(=O)Nc2nnc(-c3cccs3)o2)cc1	7.9µM*	-1%	0%	?	-24%	-1%
COc1cc(C)nc(OCCNC(=O)COc2ccc(Cl)cc2C)n1	1%	1%	0%	1%	11%	1%
Cc1c(C(=O)OCC(C)(C)CN(C)C)oc2ccccc12	-9%	-2%	1%	-2%	-26%	13µM*
